# Reference: PubChem BioAssay (NCATS)
# Inconclusive results are not listed. Calls of active or inactive are those of the source. Unless noted, calls follow the shape of the dose curve; as a rule, active = well fitted inhibition curve with a large enough effect; inconclusive = small, poorly fitted or top-dose-only effect; inactive = flat fitted curve, though single readings scatter.
# Key:
# [1] = qHTS drug screen for cell cycle checkpoint inhibitors in PARPi-resistant BRCA-mutant ovarian cancer cell lines. (AID 1963452; calls by dose curve); conditions: PEO1/OlaR viability, CellTiter-Glo luminescence, 96 h; for Z-AUC: stronger effect = lower value
# Summary of the method: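 PEO1, PEO4 and PEO1/OlaR ovarian cancer cells, 600 per well, exposed 96 h at 37C to a dilution series. Viability read by CellTiter-Glo luminescence, normalized to DMSO and empty wells; activity summarized as Z-AUC.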
# [2] = qHTS for identification of novel therapeutic agents for treatment of microphthalmiaassociated transcription factor (MiT) renal cell carcinoma (RCC) (AID 1963991; calls by dose curve); conditions: CellTiter-Glo, 48 h; for z-score: stronger effect = lower value
# Summary of the method: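 Curves over 11 concentrations were fitted to CellTiter-Glo luminescence, scaled between empty wells (0%) and DMSO (100%) viability. Cells were UOK109, UOK124 and UOK145 TFE3-fusion RCC lines at 500/well, exposed 48 hours at 37 C.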
# [3] = qHTS profiling for inhibitors of Plasmodium falciparum proliferation (AID 504749);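 as to activity, negative = inhibition: 0% = DMSO vehicle and full inhibition = artemisinin control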; as to all read-outs here: nearly all actives have a fitted effect of over 60% in size; conditions: P. falciparum in erythrocytes, SYBR Green DNA, 72 h; for activity, negative = inhibition: at 28.7 µM (top of the series)
# Summary of the method: (§1)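 Infected RBCs, 0.3% parasitemia/2.5% Hct final; cpd 72 h, 37 C, 5% CO2; lysis buffer with saponin/triton/SYBR Green I, o/n RT dark; FI 485/535; norm. to artemisinin (0.29 uM) and DMSO.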
# [4] = tested on: 3D7; test: as above; conditions: P. falciparum in erythrocytes, SYBR Green DNA, 72 h; series mostly up to 28.7 µM
# Summary of the method: as §1
# [5] = tested on: AA1029; test: as above; conditions: P. falciparum in erythrocytes, SYBR Green DNA, 72 h; series mostly up to 28.7 µM
# Summary of the method: as §1
# [6] = tested on: AS120; test: as above; conditions: P. falciparum in erythrocytes, SYBR Green DNA, 72 h; series mostly up to 28.7 µM
# Summary of the method: as §1
# [7] = tested on: ATS189; test: as above; conditions: P. falciparum in erythrocytes, SYBR Green DNA, 72 h; series mostly up to 28.7 µM
# Summary of the method: as §1
# [8] = tested on: ATS95; test: as above; conditions: P. falciparum in erythrocytes, SYBR Green DNA, 72 h; series mostly up to 28.7 µM
# Summary of the method: as §1
# [9] = tested on: C2A; test: as above; conditions: P. falciparum in erythrocytes, SYBR Green DNA, 72 h; series mostly up to 28.7 µM
# Summary of the method: as §1
# [10] = tested on: CP185; test: as above; conditions: P. falciparum in erythrocytes, SYBR Green DNA, 72 h; series mostly up to 28.7 µM
# Summary of the method: as §1
# [11] = tested on: CP192; test: as above; conditions: P. falciparum in erythrocytes, SYBR Green DNA, 72 h; series mostly up to 28.7 µM
# Summary of the method: as §1
# [12] = tested on: CP194; test: as above; conditions: P. falciparum in erythrocytes, SYBR Green DNA, 72 h; series mostly up to 28.7 µM
# Summary of the method: as §1
# [13] = tested on: CP201; test: as above; conditions: P. falciparum in erythrocytes, SYBR Green DNA, 72 h; series mostly up to 28.7 µM
# Summary of the method: as §1
# [14] = tested on: CP211; test: as above; conditions: P. falciparum in erythrocytes, SYBR Green DNA, 72 h; series mostly up to 28.7 µM
# Summary of the method: as §1
# [15] = tested on: CP215; test: as above; conditions: P. falciparum in erythrocytes, SYBR Green DNA, 72 h; series mostly up to 28.7 µM
# Summary of the method: as §1
# [16] = tested on: CP217; test: as above; conditions: P. falciparum in erythrocytes, SYBR Green DNA, 72 h; series mostly up to 28.7 µM
# Summary of the method: as §1
# [17] = tested on: CP237; test: as above; conditions: P. falciparum in erythrocytes, SYBR Green DNA, 72 h; series mostly up to 28.7 µM
# Summary of the method: as §1
# [18] = tested on: CP238; test: as above; conditions: P. falciparum in erythrocytes, SYBR Green DNA, 72 h; series mostly up to 28.7 µM
# Summary of the method: as §1
# [19] = tested on: 7G8; test: as above; conditions: P. falciparum in erythrocytes, SYBR Green DNA, 72 h; series mostly up to 28.7 µM
# Summary of the method: as §1
# [20] = measured here: PEO1 parental Z-AUC
# [21] = TFE3-RCC UOK109 viability, measured here: UOK109 Z-AUC
# [22] = TFE3-RCC viability, measured here: UOK124 Z-AUC
# [23] = TFE3-RCC viability, measured here: UOK145 Z-AUC
# Potency is read from the fitted curve at half-maximal effect.
structure (smiles),measurement,setting,value
CCCCOCCOc1nc(-c2ccc(C(=O)O)c(F)c2)sc1C,Z-AUC,[1],1.12 (inactive)
same,Z-AUC,[1]; [20],0.866
same,Z-AUC,[1]; measured here: PEO4 Z-AUC,0.696
same,z-score,[2]; [21],1.12
same,z-score,[2]; [22],0.152
same,z-score,[2]; [23],0.316
N[C@@H](CC(=O)N1CCn2c(nnc2C(F)(F)F)C1)Cc1cc(F)c(F)cc1F,z-score,[2]; [21],0.736
same,z-score,[2]; [22],0.907
same,z-score,[2]; [23],0.666
CC1=C(C(=O)Nc2cc3cn[nH]c3cc2F)C(c2ccc(C(F)(F)F)cc2)CC(=O)N1 (configuration not stated),Z-AUC,[1],-0.362 (inactive)
same,Z-AUC,[1]; [20],-0.272
same,Z-AUC,[1]; measured here: PEO4 Z-AUC,-0.273
same,z-score,[2]; [21],0.673
same,z-score,[2]; [22],0.25
same,z-score,[2]; [23],0.771
CN1C(=O)C(Cc2c[nH]c3ccccc23)NC1=S (configuration not stated),Z-AUC,[1],-0.877 (inactive)
same,Z-AUC,[1]; [20],-0.326
same,Z-AUC,[1]; measured here: PEO4 Z-AUC,-0.823
same,z-score,[2]; [21],0.322
same,z-score,[2]; [22],0.546
same,z-score,[2]; [23],0.284
CC(=O)OCC(=O)[C@@]1(O)CC[C@H]2[C@@H]3CCC4=CC(=O)C=C[C@]4(C)[C@@H]3[C@@H](O)C[C@@]21C,z-score,[2]; [21],0.953
same,z-score,[2]; [22],0.317
same,z-score,[2]; [23],-2.56
Cc1cc2nc3c(=O)[nH]c(=O)nc-3n(CC(O)C(O)C(O)CO)c2cc1C (configuration not stated),Z-AUC,[1],-0.035 (inactive)
same,Z-AUC,[1]; [20],0.9
same,Z-AUC,[1]; measured here: PEO4 Z-AUC,1
same,"activity, negative = inhibition",[3]; parasite line A,-17.3% (inactive)
same,"activity, negative = inhibition",[3]; parasite line B,-10.6% (inactive)
same,Potency,[4],inactive
same,Potency,[5],inactive
same,Potency,[6],inactive
same,Potency,[7],inactive
same,Potency,[8],inactive
same,Potency,[9],inactive
same,outcome,[10],inactive
same,Potency,[11],inactive
same,Potency,[12],inactive
same,Potency,[13],inactive
same,Potency,[14],inactive
same,Potency,[15],inactive
same,Potency,[16],inactive
same,Potency,[17],inactive
same,Potency,[18],inactive
CCC[C@H](Nc1nc(-c2ccc(NC(=O)NCC)c(OC)c2)ncc1C)c1cccnc1,Potency,[1],8.7 nM (active)
same,Z-AUC,[1]; [20],-2.97
same,Z-AUC,[1]; measured here: PEO4 Z-AUC,-3.47
same,Potency,"[2]; TFE3-RCC UOK109 viability, active = Z-AUC below -0.8 in all three lines",37.2 nM (active)
same,z-score,[2]; [21],-2.33
same,z-score,[2]; [22],-3.81
same,z-score,[2]; [23],-2.31
Clc1ccc(COC(Cn2ccnc2)c2ccc(Cl)cc2Cl)c(Cl)c1 (configuration not stated),Z-AUC,[1],-0.245 (inactive)
same,Z-AUC,[1]; [20],0.118
same,Z-AUC,[1]; measured here: PEO4 Z-AUC,-0.196
same,Potency,[3]; parasite line B,2.82 µM (active)
same,Potency,[19],708 nM (active)
same,Potency,[5],4.47 µM (active)
same,Potency,[6],2 µM (active)
same,Potency,[8],3.98 µM (active)
same,Potency,[15],5.73 µM (active)
same,Potency,[16],3.16 µM (active)
same,Potency,[17],3.55 µM (active)
